# An excerpt weighted towards active compounds, which were near 3.6% of everything screened.
# HSP90 refold inh = blocks HSP90-mediated luciferase refolding in reticulocyte lysate; 290,000 compounds, 0.91% hits; Rabbit reticulocyte lysate, luciferase refolding luminescence, 3 h; inhibition, % at 5.6 µM;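 active means inhibition above the screen-wide mean plus 3 SD, computed separately per campaign, cut at about 16% in these data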;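 further: 0% = DMSO wells and 100% = 60 µM geldanamycin wells; inhibitors lower the luminescence because luciferase stays unfolded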
# LGR2 antag = inhibitors of bursicon-induced Drosophila LGR2 receptor cAMP signaling | HEK293 LGR2, CRE-luciferase, bursicon-stimulated, 4 h | inhibition, % at 9.99 µM | 380,000 compounds, 0.35% hits | AID 720647;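 active means drop in luminescence signal, shown as inhibition above about 50% in the replicate tests, limit read from the data, passing the limit was not always enough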;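 further: agonist challenge used bursicon conditioned medium at about half maximal strength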
# Mdm2 MdmX PPI = disrupts the human Mdm2-MdmX interaction; SaOS-2 split-luciferase Mdm2/MdmX complementation, luminescence; O15151+Q00987; 330,000 compounds, 3% hits; AID 485346; inhibition, % at 8 µM;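 active means inhibition of at least 50% at 8 µM in the primary screen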
# Peg3 prom inh = inhibitors of Peg3 promoter. AID 588405. inhibition, % at 20 µM. 360,000 compounds, 1.7% hits. HeLa PEG-Prom luciferase reporter, luminescence, overnight;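 active means inhibition of at least 50% at 20 µM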
# CF NFkB inh = blocks PAF-induced NF-kB reporter in cystic fibrosis cells; inhibition, % at 5 µM; AID 588850; 360,000 compounds, 0.86% hits; KKLEB NF-kB-GFP reporter, GFP fluorescence overnight;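 active means at least 50% inhibition at 5 µM, scaled per plate between neutral and stimulator controls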;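 further: PAF is a Pseudomonas aeruginosa culture filtrate used as stimulus; plate controls were PAF-stimulated DMSO wells for no effect and unstimulated DMSO wells for full effect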
# KKLEB tox = CF airway cell cytotoxicity counter-screen; KKLEB CF airway cells viability, ATPlite luminescence, overnight; hits give low values; cells stimulated with P. aeruginosa culture filtrate; activity change (cytotoxicity), % at 5 µM; 360,000 compounds, 0.36% hits; AID 602141;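 active means corrected activity change at or below -50% at 5 µM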
# HSP90 confirm = confirmation of HSP90 inhibitors. inhibition, % at 5.9 µM. AID 1846. 2,300 compounds, 64% hits. rabbit reticulocyte lysate, luciferase refolding luminescence, 3 h. shares compounds with HSP90 refold inh; in the data active means inhibition above about 18%;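 further: 0% = vehicle wells and 100% = reference inhibitor wells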
# FLuc counter = counter-screen for HSP90 inhibitors: inhibitors of firefly luciferase; shares compounds with HSP90 refold inh; purified native firefly luciferase, luminescence; inhibition, % at 5.9 µM; 2,300 compounds, 48% hits;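 active means inhibition above the mean inhibition of all tested sample wells plus 3 SD, cut at about 10% in these data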;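 further: 0% = DMSO with luciferase and 100% = wells lacking luciferase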
# Target sequence (P08659 whole entry, looked up): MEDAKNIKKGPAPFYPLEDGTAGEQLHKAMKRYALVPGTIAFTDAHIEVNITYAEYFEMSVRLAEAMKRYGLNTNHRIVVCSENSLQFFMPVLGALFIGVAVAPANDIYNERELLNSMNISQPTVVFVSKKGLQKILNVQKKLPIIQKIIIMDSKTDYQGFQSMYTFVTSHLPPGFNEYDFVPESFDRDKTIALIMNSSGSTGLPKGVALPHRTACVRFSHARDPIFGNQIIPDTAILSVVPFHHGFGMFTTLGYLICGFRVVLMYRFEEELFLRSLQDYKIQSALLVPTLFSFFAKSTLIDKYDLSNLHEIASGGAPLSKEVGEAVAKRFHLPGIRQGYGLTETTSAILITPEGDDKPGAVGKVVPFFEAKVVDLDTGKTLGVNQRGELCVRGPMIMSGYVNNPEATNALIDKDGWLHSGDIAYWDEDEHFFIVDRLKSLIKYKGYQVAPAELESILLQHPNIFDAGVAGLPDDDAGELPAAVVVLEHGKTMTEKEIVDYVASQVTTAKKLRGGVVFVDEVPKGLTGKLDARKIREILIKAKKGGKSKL
# The depositor's hits bear a star; ? = inconclusive; . = no result given.
SMILES,HSP90 refold inh,LGR2 antag,Mdm2 MdmX PPI,Peg3 prom inh,CF NFkB inh,KKLEB tox,HSP90 confirm,FLuc counter
C/C(=C\C(=O)c1ccccc1)NNc1nc2ccccc2s1,37*,.,-22,-35,-7,-9,-5,-11
Cc1cc(C)c2c(N)c(C(=O)Nc3nccs3)sc2n1,30*,.,-64,-40,-31,-23,62*,51*
CCC(=O)Nc1cc(C(=O)OCC(=O)c2ccccc2)ccc1C,20*,-26,-12,-210,18,-2,45*,-34
CNC[C@H]1Oc2ccc(NS(=O)(=O)c3ccc(F)cc3)cc2C(=O)N([C@@H](C)CO)C[C@H]1C,.,6,.,.,.,.,.,.
COc1cccc(-c2ccc3n(c2=O)C[C@H]2[C@H](CO)[C@@H](C(=O)N(C)C)[C@@H]3N2CC2CC2)c1,.,0,.,.,.,.,.,.
CCCc1cc(=O)oc2cc(OCC(=O)NCC3CCC(C(=O)O)CC3)ccc12 (configuration not stated),25*,12,9,12,-8,2,0,-5
O=C(Sc1ccc(Cl)cc1)c1cccc(Cn2cc(C(F)(F)F)ccc2=O)c1,4,-11,4,20,15,1,.,.
O=C(Nc1ccc2ccccc2c1)c1ccc(Cl)cc1Cl,17*,-4,-221,-321,-30,-21,37*,20*
CC(=O)Oc1ccc(/C=C/c2nc3ccccc3c(=O)o2)cc1,28*,59*,20,16,2,0,32*,-13
CCOC(=O)C(=Cc1ccc(F)cc1)C(=O)OCC,1,.,45,.,.,.,.,.
C[C@@H](N)C(=O)N[C@H]1CCC2C3CC=C4C[C@@H](O)CC[C@]4(C)C3CC[C@@]21C (some centres not stated),.,14,.,-1,3,1,.,.
COc1cccc(C(=O)Nc2ccc3ccccc3c2)c1,18*,?,-155,-110,-18,-8,46*,37*
CCOC(=O)c1nc(N/N=C/c2ccccc2)sc1Br,21*,-4,1,-91,0,19,28*,-24
CCOc1ccc(C(=O)NCCc2ccccc2)cc1,23*,78*,10,-63,2,-3,66*,55*
c1ccc2sc(-c3ccc4c(c3)OCO4)nc2c1,19*,.,-99,-62,-23,-24,60*,56*
Cc1cccc(NC(=O)c2sc3nc(-c4ccccc4)cn3c2C)n1,27*,-16,-45,-106,-14,12,15,-21
Cc1csc2nc(COC(=O)CNC(=O)c3ccc(Cl)cc3)cc(=O)n12,.,.,-13,2,8,1,.,.
O=C(Nc1cccc(O)c1)c1cc(-c2ccc3c(c2)OCO3)on1,68*,?,40,34,0,-70*,92*,85*
CC=Cc1ccc2n(c1=O)C[C@H]1[C@H](CO)[C@@H](C(=O)Nc3ccccc3)[C@@H]2N1C(=O)CC1CC1 (mixture of isomers),.,-5,.,.,.,.,.,.
COc1ccc(NC(=S)N/N=C2\CC(C)(C)Oc3ccc(OC)cc32)cc1,-3,-7,27,22,24,-8,.,.
O=S(=O)(Cc1ccccc1)NCC[C@H]1CC[C@H](NS(=O)(=O)c2ccccc2)[C@@H](CO)O1,.,-11,.,.,.,.,.,.
Cc1ccc(/C=N/NC(=O)c2ccccn2)s1,18*,?,-37,-85,1,1,31*,19*
Cc1ccc(NC(=O)CSc2nc(-c3ccco3)cc(C(F)(F)F)n2)cc1C,3,.,44,37,21,-12,.,.
c1ccc2c(c1)[nH]c1c(NCC3CCCO3)ncnc12 (configuration not stated),32*,.,20,13,-4,-6,-7,-11
CNC(=O)C[C@H]1CC[C@H]2[C@@H](COc3ccc(NC(=O)CC(F)(F)F)cc3C(=O)N2C)O1,.,8,.,.,.,.,.,.
O=C(CSc1nc2ccccc2[nH]1)NCCc1ccc(Cl)cc1,25*,-6,-26,11,-16,-5,1,-4
O=c1[nH]c(Nc2ccccc2)cc2ccccc12,17*,20,5,-35,-8,6,25*,-1

# Bioassay records (PubChem)
